# Most compounds without a hit are left out; they make up all but 1.9% or so of the library.
# LDHA block: blocks human lactate dehydrogenase A; activity change, % (values are at about 110 or 230 µM); P00338; actives 0.15% (n = 480,000); purified LDHA, NADH/diaphorase-resazurin fluorescence; stronger effect = lower value; in the data active = activity change below about -30%; inconclusive = mostly about -25% to -30%
#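 Human LDH5 (2 nM) was incubated with 0.06 mM NADH and 0.2 mM pyruvate for 5 min at room temperature in Tris pH 7.4. Remaining NADH was coupled through diaphorase/resazurin, and resorufin fluorescence was read at 0 and 20 min.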
# aSyn rescue: rescues yeast growth from alpha-synuclein toxicity. Yeast expressing alpha-synuclein, growth rescue, BacTiter-Glo, 24 h. Potency, µM (doses to about 46.1 µM), actives largely listed as activators. actives 0.14% (n = 370,000). AID 652106; note: nearly all actives have a fitted effect of over 65% in size
#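 Rescue of yeast growth: cells expressing toxic alpha-synuclein, induced in galactose at OD600 0.02, incubated with compound 24 h at 30 C. ATP luminescence quantified growth; inhibitors of toxicity appear as activators.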
# FUS yeast rescue: suppressors of FUS proteinopathy in yeast; S. cerevisiae FUS-expressing, growth rescue, OD600, 24 h; Potency, µM (titrated, usually from 76.6 µM), hits mostly activators; actives 0.24% (n = 390,000); note: nearly all actives have a fitted effect of over 55% in size
#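 Toxicity suppression screen in FUS-yeast. Cells induced with 2% galactose, starting OD 0.005, treated 24hr at 30C with compounds at multiple final concentrations; growth by OD600.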
# PTHR1 ag: agonists of human PTHR1 parathyroid hormone receptor; Q03431; HEK293 GP2 PTHR1 cells, GloSensor cAMP luminescence, 1 h; Potency, µM (highest dose often 115 µM), hits mostly activators; actives 0.075% (n = 410,000); note: nearly all actives have a fitted effect of over 55% in size
# Target sequence (Q03431 whole entry, looked up): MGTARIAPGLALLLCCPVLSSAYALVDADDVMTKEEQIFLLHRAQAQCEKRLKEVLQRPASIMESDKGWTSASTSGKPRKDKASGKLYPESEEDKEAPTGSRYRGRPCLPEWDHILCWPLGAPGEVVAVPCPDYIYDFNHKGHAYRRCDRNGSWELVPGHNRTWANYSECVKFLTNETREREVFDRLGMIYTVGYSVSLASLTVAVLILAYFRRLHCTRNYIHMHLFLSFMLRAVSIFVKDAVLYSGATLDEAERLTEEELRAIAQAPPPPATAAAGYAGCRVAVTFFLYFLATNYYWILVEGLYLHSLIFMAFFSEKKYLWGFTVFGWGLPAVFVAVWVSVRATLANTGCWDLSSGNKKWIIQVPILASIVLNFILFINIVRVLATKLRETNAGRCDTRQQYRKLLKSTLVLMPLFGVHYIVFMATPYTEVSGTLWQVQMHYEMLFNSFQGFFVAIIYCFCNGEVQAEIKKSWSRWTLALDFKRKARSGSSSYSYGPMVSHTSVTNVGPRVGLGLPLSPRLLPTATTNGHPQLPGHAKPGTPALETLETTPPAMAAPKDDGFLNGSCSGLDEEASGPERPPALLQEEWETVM
#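 HEK-293-derived GP2 cells expressing PTHR1 and a GloSensor cAMP reporter, 3,000/well, plated overnight, given luciferin plus IBMX (each 0.5 mM as added) for 1 h at 37 °C, then compound for 1 h at 37 °C. Luminescence was read after 15 min at room temperature.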
# TDP-43 yeast inh: inhibitors of TDP-43 toxicity in yeast. TDP-43 expressing yeast growth rescue, BacTiter-Glo, 24 h. Potency, µM (highest dose often 46.1 µM), hits mostly activators. actives 1.8% (n = 410,000). AID 652104; note: nearly all actives have a fitted effect of over 50% in size
#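 Galactose-induced TDP-43 yeast, OD600=0.02, compound pinned; 24 hr, 30 deg C; BacTiter-Glo luminescence for growth. Inhibitors of TDP-43 toxicity read as activators.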
# Abeta rescue: A-beta toxicity reversal in yeast; yeast expressing A-beta42, growth rescue, OD600, 48 h; response scale: 0% DMSO, 100% iron-clioquinol control; Potency, µM (titrated, usually from 46.1 µM), most hits filed as activators; actives 0.063% (n = 410,000); note: nearly all actives have a fitted effect of over 55% in size
#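 Yeast growth medium received pinned compounds, then yeast cells expressing toxic A-beta were added; plates incubated at 30 C for 48 hr. Growth read as absorbance at 600 nm, normalized to DMSO and equimolar FeCl3 plus clioquinol controls.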
# Numbers stand for hits; n = inactive; u = inconclusive; x = no result shown; [ ] = another dose, or the depositor's remark. Unless noted, calls come from the whole dose curve; as a rule, active = well fitted curve in the direction sought with a large enough effect; inconclusive = small, poorly fitted or top-dose-only effect, or another doubt; inactive = no such curve, though single readings can be large; an effect the other way counts as inactive or inconclusive.
SMILES,LDHA block,aSyn rescue,FUS yeast rescue,PTHR1 ag,TDP-43 yeast inh,Abeta rescue
CCN(CC)c1ccc2c(-c3ccc(S(=O)(=O)O)cc3S(=O)(=O)[O-])c3ccc(=[N+](CC)CC)cc-3oc2c1,-231.6,n,n,n,n,n
COc1cc(-c2nc(C)c(C(C)=O)n2O)ccc1OCC(=O)Nc1ccc(F)cc1,n,n,n,n,n,n
CCC(C)(O)c1[nH]c2ccc(C(F)(F)F)cc2c1C (stereo not given),n,n,n,n,18µM,14µM
O=C(Nc1ccc2nc[nH]c(=O)c2c1)c1ccc(F)cc1F,n,x,x,x,x,x
CCN1CCCC1CNC(=O)CSCc1cccc(C)c1 (stereo not given),n,x,x,x,x,x
NC(=O)c1cc(C(=O)c2cccc(Cl)c2Cl)c[nH]1,n,n,n,n,n,n
N#CC(C(=O)CSc1ccc2c(c1)OCCO2)c1nc(-c2ccccc2)cs1 (stereo not given),n,x,x,x,x,x
Cc1cccc(NC(=O)Cc2nc(-c3c(N)n(Cc4ccccc4)c(=O)n(C)c3=O)cs2)c1,n,x,x,x,x,x
Cc1ccc(NC(=O)NC2CCOc3ccccc32)cc1 (stereo not given),n,x,x,x,x,x
O=C(N/N=C/c1ccc([N+](=O)[O-])o1)c1cc2c(ccc3ccccc32)o1,n,n,n,n,n,n
COc1ccc2nc(N3C(=O)CC(C(C)c4ccccc4)C3=O)sc2c1 (stereo not given),n,n,x,n,11.2µM,n
Cc1nc(-c2ccc(S(=O)(=O)Nc3cccc(Cl)c3)cc2)co1,n,n,n,n,n,n
Cc1ccccc1N1CCN(C(=S)c2ccccc2)CC1,n,n,x,n,11µM,n
CCCOC(=O)c1ccc(Nc2nc(C(=O)OCC)nc3ccccc23)cc1,-34,x,x,x,x,x
CC(=O)c1cccc(OCC(=O)Nc2cc(S(=O)(=O)N3CCOCC3)ccc2N2CCCC2)c1,n,n,n,n,n,n
Nc1ccc2c(c1)C(=O)N(c1cccc3ccccc13)C2=O,n,n,n,n,14.1µM,n
Cn1c(=O)c(Sc2ccccc2)c(O)c2ccccc21,n,n,n,n,12.6µM,n
Clc1ccc(-c2noc3ncnc(NC4CCCCC4)c23)cc1,n,x,n,n,35µM,n
O=C(Nc1nc(-c2ccccn2)cs1)C1COc2ccccc2O1 (stereo not given),n,u,n,n,u,n
O=C(NCc1noc(-c2ccccc2)n1)c1ccc(Br)o1,n,x,x,x,x,x
O=C(Cc1ccc2c(c1)CCCC2)NC1CCc2ccccc21 (stereo not given),n,x,x,x,x,x
CCc1ccccc1Nc1nc2ccccc2n2cnnc12,n,x,n,n,13µM,n
COc1ccccc1Cc1c(-c2ccc(Cl)cc2)nc2c(C)cc(Br)cn12,n,n,u,n,25.1µM,n
Cc1cccc(C(=O)N2CCC(=O)N(C(COCc3cccc(Cl)c3)Cc3ccccc3)CC2)c1 (stereo not given),n,n,u,n,u,n
CCCS(=O)(=O)c1ncc(Cl)c(C(=O)N(Cc2ccccc2)Cc2ccco2)n1,n,n,n,n,16µM,n
SMILES,LDHA block,aSyn rescue,FUS yeast rescue,PTHR1 ag,TDP-43 yeast inh,Abeta rescue
Oc1ccc(N2CCN(c3ncnc4sc(-c5ccccc5)cc34)CC2)cc1,n,u,u,n,11.2µM,n
Cc1cccc(-n2nnc(C(=O)NCc3ccc4c(c3)OCO4)c2N)c1,n,n,n,n,18µM,n
COc1ccc(-c2csc(C(O)c3ccc(F)cc3)n2)cc1 (stereo not given),n,u,n,n,22.4µM,n
COc1ccc(-c2nc3scc(CCNS(=O)(=O)c4ccccc4F)n3n2)cc1,n,x,n,n,22µM,n
CC(C)(C)NC(=O)C(c1ccccc1F)n1c(=O)c(-c2cc3ccccc3[nH]2)nc2ccccc21 (stereo not given),n,7.08µM,u,n,u,n
CC(=O)Nc1cccc(C(C)NC(=O)NC(C)c2cccc(F)c2)c1 (stereo not given),n,x,x,x,x,x
CC(Sc1ccccc1C(=O)NCC(=O)C(C)(C)C)C(=O)Nc1ccccc1 (stereo not given),n,x,x,x,x,x
CCCN1Cc2cccc(C(=O)Nc3ccc(C)cc3)c2C1=O,n,n,n,n,n,n
CN(Cc1ccc(C(N)=O)cc1)Cc1cccs1,n,x,x,x,x,x
O=C(CCCC(=O)OCC(Cl)=C(Cl)Cl)Nc1cccc(F)c1,n,n,n,n,14µM,n
O=C1NC2(CCCCCC2)N=C1c1ccc(F)cc1,n,n,n,n,16µM,n
COc1ccc([C@H]2CC(=O)C=C(c3cc(C)ccc3F)C2)cc1,n,u,u,n,20µM,u
COC(=O)c1ccc(/C=C(\C#N)C(=O)NC(C)c2ccccc2)cc1 (stereo not given),n,u,n,n,12.6µM,n
Cc1ccc(Sc2c([N+](=O)[O-])c(=O)n(C)c3ccccc23)cc1,n,n,n,n,n,n
Cc1ccccc1NCc1cccn1-c1nnc(N2CCOCC2)s1,n,12.6µM,n,n,n,n
c1ccc(-c2ccc3[nH]ccc3c2)cc1,n,n,n,n,13µM,n
Cc1cccc(Sc2ccc([N+](=O)[O-])cn2)c1,n,n,n,n,11.2µM,n
NC(=S)N/N=C/C(Cl)=C/c1ccc([N+](=O)[O-])cc1,n,x,x,x,x,x
O=C(O)Cn1cc(/C=C/[N+](=O)[O-])c2ccccc21,n,n,n,n,n[9.22 µM],n
CCCc1nc(SCC(=O)N2CCCc3ccccc32)c2c(=O)n(C)c(=O)n(C)c2n1,n,n,n,n,35.5µM,n
Cc1cc(C)cc(OCc2cc(=O)n3c(-c4ccccc4)csc3n2)c1,n,x,n,n,n,n
COc1ccc(-c2cc(C(F)(F)F)nc(-n3cc(Cl)cn3)n2)cc1,n,n,u,n,11.2µM,n
CC(c1ccccc1)N1CCn2c(nc3cc(NC(=O)NC4CCCCC4)ccc32)C1 (stereo not given),n,n,11µM,n,n,n
Cc1cc(C=O)c(C)c2c1[nH]c1ccccc12,n,n,x,n,n,n
CCCCCn1c(=O)c2ccccc2n2c(CCl)nnc12,n,n,n,n,15.8µM,n
O=C(NC(=S)NCc1ccc2c(c1)OCO2)c1ccccc1,n,n,n,n,15.8µM,u
CC1CCN(c2cc(N)c(Cl)cc2[N+](=O)[O-])CC1,n,u,n,n,17.8µM,n
Cc1cccc(/C(N)=N/OC(=O)c2ccncc2)c1,n,n,n,n,u,n

# Assay outcomes: PubChem BioAssay, National Center for Advancing Translational Sciences (NCATS)
